Out of some 400,000 compounds screened, about 2,100 (0.53%) were called active. Another 14% or so got no clear call; they are omitted. No rule for the calls is given here. Many of the other results were omitted from the sample, so actives are more common in it than they were.

Ataxin-2 (Homo sapiens), sequence (Q99700 whole entry): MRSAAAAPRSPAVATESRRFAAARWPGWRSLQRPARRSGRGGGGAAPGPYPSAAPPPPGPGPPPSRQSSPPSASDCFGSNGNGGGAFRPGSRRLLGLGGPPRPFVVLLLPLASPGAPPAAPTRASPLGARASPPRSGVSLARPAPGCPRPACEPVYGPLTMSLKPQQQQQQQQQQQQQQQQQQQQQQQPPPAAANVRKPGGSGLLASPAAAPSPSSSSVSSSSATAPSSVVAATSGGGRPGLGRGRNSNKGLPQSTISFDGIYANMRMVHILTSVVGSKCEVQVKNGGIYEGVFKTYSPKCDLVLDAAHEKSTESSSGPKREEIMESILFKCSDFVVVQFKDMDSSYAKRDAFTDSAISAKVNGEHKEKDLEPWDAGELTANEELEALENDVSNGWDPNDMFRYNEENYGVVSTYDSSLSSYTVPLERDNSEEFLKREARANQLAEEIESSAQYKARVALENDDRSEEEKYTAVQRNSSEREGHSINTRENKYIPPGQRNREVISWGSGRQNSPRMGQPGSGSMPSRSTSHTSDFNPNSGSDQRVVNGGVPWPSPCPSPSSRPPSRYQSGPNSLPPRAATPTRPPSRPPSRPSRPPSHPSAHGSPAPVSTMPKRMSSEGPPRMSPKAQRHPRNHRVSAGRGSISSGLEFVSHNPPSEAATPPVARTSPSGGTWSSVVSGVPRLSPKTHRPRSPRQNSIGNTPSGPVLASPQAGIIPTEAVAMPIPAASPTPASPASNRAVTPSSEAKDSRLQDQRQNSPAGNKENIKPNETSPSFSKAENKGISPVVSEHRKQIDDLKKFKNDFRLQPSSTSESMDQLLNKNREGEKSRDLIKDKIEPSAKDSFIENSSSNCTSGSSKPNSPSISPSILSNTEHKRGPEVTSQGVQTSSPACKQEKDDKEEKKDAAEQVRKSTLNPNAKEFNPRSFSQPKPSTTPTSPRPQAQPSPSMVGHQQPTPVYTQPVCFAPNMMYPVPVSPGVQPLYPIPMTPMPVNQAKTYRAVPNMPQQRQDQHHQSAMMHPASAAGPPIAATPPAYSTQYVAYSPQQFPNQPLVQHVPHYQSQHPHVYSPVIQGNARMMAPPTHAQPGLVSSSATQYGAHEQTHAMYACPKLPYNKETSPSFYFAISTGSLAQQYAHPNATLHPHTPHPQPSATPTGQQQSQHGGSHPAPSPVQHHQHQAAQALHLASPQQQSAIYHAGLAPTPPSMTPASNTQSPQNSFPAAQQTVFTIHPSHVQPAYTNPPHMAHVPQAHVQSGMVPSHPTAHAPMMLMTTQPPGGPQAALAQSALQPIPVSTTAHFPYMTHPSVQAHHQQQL

The experiment has as its target Ataxin-2 (Homo sapiens) (UniProt Q99700). Kind of experiment: qHTS for Inhibitors of ATXN expression. In kind it is functional. A general note: Quantitative high-throughput screening tests each substance at several concentrations.
For the compound `O=C(NCCNC1CCC(c2ccccc2)CC1)c1cccs1` (stereo not drawn), the Potency entry was “inactive”. To `Cc1ccc(C(=O)Nc2nc3n(n2)C(c2ccc(F)cc2)C=C(c2ccccc2)N3)cc1` (stereo not drawn) belongs “inactive”. To `CC(C)C(OC(=O)CN1C(=O)COc2ccccc21)C(=O)NC1CCCCC1` (stereo not drawn) belongs “inactive”.

As for `Nc1c(S(=O)(=O)c2cccs2)c2nc3ccccc3nc2n1/N=C/c1cccc(O)c1`, the Potency is 39.8 µM (active). For `COc1cccc(C(=O)Nc2ccc3[nH]c(O)nc3c2)c1OC`, the Potency entry is “inactive”. In the case of `N#CC(C#N)=c1ccc2c(c1)NC1(CCCCC1)N=2`, the Potency is 12.6 µM (active). To `Cc1snc(SCC(=O)c2ccc(F)cc2)c1C#N` belongs “inactive”; to `CSc1nn(Cc2ccc(Cl)cc2)c(N(C(C)=O)C(C)=O)c1S(=O)(=O)c1ccccc1`, 25.1 µM (active); to `COCCCn1/c(=N/C(=O)c2ccncc2)c(C#N)cc2c(=O)n3cccc(C)c3nc21`, “inactive”. To `CCN(CC)S(=O)(=O)c1ccc(C(=O)OCCN2C(=O)c3cccc4c(N5CCOCC5)ccc(c34)C2=O)cc1` belongs “inactive”. `CC(C)c1ccc(NC(=O)Nc2nc(C(N)c3ccccc3Cl)cs2)cc1` (stereo not drawn): the Potency is 35.5 µM (active).

In the case of `NS(=O)(=O)c1ccc(CNC(=O)CNC(=O)Cc2ccccc2)cc1`, the Potency entry is “inactive”. In the case of `CN1C(=O)c2cccc3c(N)ccc(c23)C1=O`, the Potency result was “inactive”.

Regarding `COc1ccc(Nc2ccc3c(c2)=NC2(CCCCC2)[N+]=3[O-])cc1`, the Potency is 20 µM (active).

For `O=C(COC(=O)COc1cccc(C(F)(F)F)c1)Nc1ccc(N2CCOCC2)cc1`, the Potency entry was “inactive”. To `CCCCN(CCCC)S(=O)(=O)c1ccc(C(=O)Nc2sc3c(c2C(N)=O)CCN(CC)C3)cc1` belongs “inactive”; to `COc1ccc2cc(CNCCOCCOCCNCc3ccc4cc(OC)ccc4c3)ccc2c1`, 29.9 µM (active). To `CC(=O)N1CCC(c2c[nH]c3ccccc23)CC1` belongs “inactive”; to `O=C(O)c1cc2cc(Cl)cc(Cl)c2oc1=O`, “inactive”. To `Oc1ccc(/C=C/c2ccc3cccc(O)c3n2)cc1Br` belongs “inactive”. Consider `COc1cccc(-c2ccc3c(N)c(C(=O)c4ccc(Cl)cc4)sc3n2)c1`, for which the Potency entry was “inactive”. To `CCN(CC)S(=O)(=O)c1ccc(C(=O)N(c2ccc(C)cc2)C2C=CS(=O)(=O)C2)cc1` (stereo not drawn) belongs “inactive”. To `CCN1CCN(CC(=O)Nc2nc3ccc(C)cc3s2)CC1` belongs “inactive”; to `CCOc1ccc(CN2CCCC(N3CCN(c4ccc(OC)cc4)CC3)C2)cc1` (stereo not drawn), “inactive”. For `CCc1nc2ccc(C(=O)NCc3ccccc3OC)cn2c1N(C)Cc1ccc(OC)cc1`, the Potency was 17.8 µM (active). To `Brc1cccc(CSc2nnc(-c3ccncc3)o2)c1` belongs “inactive”; to `CNC(=O)CSc1nc2ccccc2c(=O)n1C1CCCCC1`, “inactive”.

Regarding `Cc1cccc(/C=C(\C(=O)C(=O)O)c2ccc3ccccc3n2)c1`, the Potency result is “inactive”. To `Cn1c(-c2c(N)n(CCc3ccccc3)c3nc4ccccc4nc23)nc2ccccc21` belongs “inactive”; to `N=C(NOC(=O)c1cnn(-c2ccccc2)c1C(F)(F)F)c1cc(C(F)(F)F)cc(C(F)(F)F)c1`, “inactive”. `CCCCN(CC)C(=O)c1nn(-c2ccc(OC)cc2)c(=O)c2c1c1ccccc1n2C`: the Potency was 20 µM (active). In the case of `COc1cccc2[nH]c(C(=O)NCCCN3CCCC3=O)cc12`, the Potency result was “inactive”.

For `CCOc1ccc(OCCOc2ccc(/C=C/C(=O)O)cc2OCC)cc1`, the Potency result was “inactive”. To `O=C(CCSc1ccc(Br)cc1)c1ccc(O)cc1` belongs 39.8 µM (active); to `O=C(CCNC(=O)c1ccccc1)Nc1nc2ccccc2s1`, “inactive”; to `CCOC(=O)CN1N=C(c2ccc(Cl)cc2)CCC1=O`, “inactive”. To `Cc1ccc2nc(C)c3c(c2c1)N(c1ccc(F)cc1)CC3` belongs “inactive”; to `CCc1nc(Nc2cccc(OC)c2)c2oc3ccccc3c2n1`, “inactive”; to `CCCCNC(=O)c1cc2c(=O)n3cccc(C)c3nc2n(Cc2ccccc2)c1=N`, “inactive”. To `N=C(NOC(=O)COc1ccc(Br)cc1Cl)c1ccncc1` belongs “inactive”; to `S=C(Nc1ccccc1)Nc1ccc2c[nH]nc2c1`, “inactive”. With `CC(C)=CCc1c(O)c(CC=C(C)C)c2occ(-c3ccc(O)cc3)c(=O)c2c1O`, the Potency is 39.8 µM (active). Take `Cc1ccc(N2C(=O)/C(=C\Nc3ccccc3-c3nnc(S)nc3O)c3ccccc3C2=O)c(C)c1`: the Potency was 17.8 µM (active). For the compound `O=C(NN=C1CCCC1)c1[nH]c2ccc(Cl)cc2c1-c1ccccc1`, the Potency result is “inactive”. To `Nc1ccc(Cn2ccc3c4c(N)nc(N)nc4ccc32)cc1` belongs 29.9 µM (active); to `COc1cc(/C=C2\C=CC(=O)O2)cc(OC)c1`, “inactive”. To `C(=Cc1c[nH]c2ccccc12)c1ccc2ccccc2n1` belongs “inactive”; to `CCCNC(=O)c1c(N)n(-c2cccc(OC)c2)c2nc3ccccc3nc12`, “inactive”. To `O=C(NN/C=C1/C(=O)N(c2ccc(Cl)cn2)C(=O)c2ccccc21)C1CC1` belongs “inactive”; to `COc1cccc(C2C3=C(O)CC(C)(C)CC3=Nc3cc(OC)c(OC)cc32)c1` (stereo not drawn), “inactive”.

For the compound `CCOC(=O)CN1C(=O)CC(c2ccc([N+](=O)[O-])cc2)C1=O` (stereo not drawn), the Potency entry is “inactive”. To `O=C(/C=C/Nc1ccc(S(=O)(=O)Nc2ncccn2)cc1)c1ccc(Cl)c(Cl)c1` belongs “inactive”; to `Cc1cc2nc(/C=C/c3nc4cc(C)c(C)cc4[nH]3)[nH]c2cc1C`, “inactive”; to `Oc1nc(N2CCOCC2)cc2ccccc12`, “inactive”.

`O=C1C(Cl)=C(NC2CCCCC2)C(=O)N1Cc1ccccc1`: the Potency entry is “inactive”. To `CCCCCC(=O)NNC1=NCC(Cc2ccccc2)S1` (stereo not drawn) belongs “inactive”; to `Cc1ccc(NC(=O)CSc2c3c(nc4ccccc24)CCCC3)cc1F`, 35.5 µM (active); to `CCOC(=O)c1ccc(-c2ccc(/C=C(\C#N)C(=O)NCC3CCCO3)o2)cc1` (stereo not drawn), “inactive”. To `Nc1c(C(=O)NCCN2CCOCC2)c2nc3ccccc3nc2n1CCc1ccccc1` belongs “inactive”; to `Cc1cc(Nc2cccc(O)c2)c2cccc(Br)c2n1`, 8.91 µM (active); to `Cc1c(N=C2N=C(NC(=O)Nc3ccc(Cl)cc3)c3ccccc32)c(=O)n(-c2ccccc2)n1C`, “inactive”. To `Cc1ccc(NC(=O)CCS(=O)(=O)c2ccccc2)cc1S(=O)(=O)N1CCOCC1` belongs “inactive”; to `O=C(CN1CCCc2ccccc21)Nc1ccccc1[N+](=O)[O-]`, “inactive”; to `CC(NC(=O)/C(C#N)=C/c1ccc(OCC(=O)O)cc1)c1ccccc1` (stereo not drawn), “inactive”. As to `CCCCN(C(=O)C1CCC(CNS(=O)(=O)c2cccc3nsnc23)CC1)c1ccccc1` (stereo not drawn), the Potency is 39.8 µM (active). To `COc1ccc(OC)c(Nc2nc(NCc3ccco3)c3ccccc3n2)c1` belongs 39.8 µM (active); to `COC(=O)C1=NN(c2ccc(OC)cc2)C2C(=O)N(c3ccccc3OC)C(=O)C12` (stereo not drawn), “inactive”. To `N#Cc1c(-c2ccccc2)cc(C2CC2)nc1SCC(=O)c1cccs1` belongs “inactive”.
